These results are taken from PubChem BioAssay.

Molecules are shown by their SMILES. Values without a mark were called inactive. For some assays here: Results with a measured potency or affinity are listed apart. Active and inactive are the calls of the source. Unless noted, no rule for the calls is given here.

The nature of assay [1]: antimalarial activity against Dd2 strain (AID 2302;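 active = growth inhibition above 50% at the single 2 µM test dose, taken to imply half-maximal potency below 2 µM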;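 also: 0% = DMSO untreated growth and 100% = chloroquine plus artemisinin killed control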). To be noted: P. falciparum Dd2 in RBCs, LDH growth readout, 72 h; at 2 µM; active compounds read high.
Assay [2] in a line: HepG2 cytotoxicity, primary screen, cytotoxicity control for P. falciparum antimalarial project, cell-based, ATP luminescence (AID 2303;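 active = inhibition above 50%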;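 also: 0% = DMSO wells and 100% = digitonin-killed cells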). To be noted: HepG2 viability, 24-48 h, at 10 µM, active compounds read high.
For assay [3], the target named is L-lactate dehydrogenase (Plasmodium falciparum (isolate CDC / Honduras)) (UniProt Q27743). Description: PfLDH activity inhibition – cell lysate, 3D7 strain, counter-screen for P. falciparum growth inhibition project (AID 2304).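 Also: 0% = vehicle and 100% = reference inhibitor.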 To be noted: P. falciparum 3D7 crude extract, LDH APAD/NBT absorbance; at 2 µM; active compounds read high. On the technique in general: Counterscreens check selectivity or assay interference.

Assay [4] is described as follows: inhibition of 3D7 malaria parasite growth – strain 3D7 (AID 2306).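 Also: 0% = DMSO wells and 100% = chloroquine plus artemisinin control wells.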 To be noted: P. falciparum 3D7 erythrocytic growth, LDH absorbance, 72 h; at 2 µM; active compounds read high.
Assay [5] addresses Calcium-dependent protein kinase 1 (Plasmodium falciparum (isolate 3D7)) (UniProt P62344). The assay can be described thus: PfCDPK1 kinase inhibitors, biochemical, TCAMS library (AID 1159585; cut-off not given, nearly all actives have IC50 up to about 0.98 µM;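 also: inhibitors leave more ATP so luminescence rises with inhibition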). To be noted: recombinant PfCDPK1, Kinase-Glo ATP depletion luminescence. Background: In Kinase-Glo more light means more ATP remaining.
Assay [6] addresses Plasmodium falciparum protein kinase 6 (PK6, PF3D7_1337100) (UniProt Q8IDW1). Description: PfPK6 kinase inhibitors, biochemical, TCAMS library (AID 1159586). To be noted: recombinant PfPK6, Kinase-Glo ATP depletion luminescence.
In assay [7] the target is Protein kinase 7 (PK7), Plasmodium falciparum 3D7 (PF3D7_0213400) (UniProt Q7YTF7). Description: inhibition of Plasmodium PK7 catalytic activity – biochemical, TCAMS antimalarial set, Kinase-Glo luminescence (AID 1159587). To be noted: recombinant PfPK7, Kinase-Glo ATP depletion luminescence.
For assay [8], the target named is Calcium-dependent protein kinase 4 (Plasmodium falciparum (isolate 3D7)) (UniProt Q8IBS5). The assay can be described thus: PfCDPK4 kinase inhibitors, biochemical, TCAMS library (AID 1159588; cut-off not given, nearly all actives have IC50 up to about 0.91 µM). To be noted: recombinant PfCDPK4, Kinase-Glo ATP depletion luminescence.
Calcium-dependent protein kinase 4 (Plasmodium falciparum (isolate 3D7)), sequence (Q8IBS5 whole entry, looked up): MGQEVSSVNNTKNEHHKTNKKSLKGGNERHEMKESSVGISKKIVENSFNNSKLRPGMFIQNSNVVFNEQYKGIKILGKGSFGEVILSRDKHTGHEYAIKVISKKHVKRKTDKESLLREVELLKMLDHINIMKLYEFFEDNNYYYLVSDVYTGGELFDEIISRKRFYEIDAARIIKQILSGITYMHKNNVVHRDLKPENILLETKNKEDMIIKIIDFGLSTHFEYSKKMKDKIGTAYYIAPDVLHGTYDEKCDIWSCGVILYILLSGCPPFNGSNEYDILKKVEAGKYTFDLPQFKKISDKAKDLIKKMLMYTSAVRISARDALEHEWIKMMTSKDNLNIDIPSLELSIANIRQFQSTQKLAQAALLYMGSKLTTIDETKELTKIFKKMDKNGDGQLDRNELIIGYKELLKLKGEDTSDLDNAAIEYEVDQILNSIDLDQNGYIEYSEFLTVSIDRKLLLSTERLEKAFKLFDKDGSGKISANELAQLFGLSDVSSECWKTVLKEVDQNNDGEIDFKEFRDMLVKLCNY

Protein kinase 7 (PK7), Plasmodium falciparum 3D7 (PF3D7_0213400), sequence (Q7YTF7 1-343): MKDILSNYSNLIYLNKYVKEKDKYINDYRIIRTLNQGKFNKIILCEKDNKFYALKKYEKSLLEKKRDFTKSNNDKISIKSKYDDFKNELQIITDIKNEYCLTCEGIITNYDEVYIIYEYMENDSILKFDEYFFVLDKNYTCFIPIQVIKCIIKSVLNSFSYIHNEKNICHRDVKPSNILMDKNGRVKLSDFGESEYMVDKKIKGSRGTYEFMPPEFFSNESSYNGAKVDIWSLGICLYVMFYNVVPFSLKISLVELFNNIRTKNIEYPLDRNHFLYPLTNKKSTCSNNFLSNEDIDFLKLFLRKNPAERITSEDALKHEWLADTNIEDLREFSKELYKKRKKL
Plasmodium falciparum protein kinase 6 (PK6, PF3D7_1337100), sequence (Q8IDW1 1-305): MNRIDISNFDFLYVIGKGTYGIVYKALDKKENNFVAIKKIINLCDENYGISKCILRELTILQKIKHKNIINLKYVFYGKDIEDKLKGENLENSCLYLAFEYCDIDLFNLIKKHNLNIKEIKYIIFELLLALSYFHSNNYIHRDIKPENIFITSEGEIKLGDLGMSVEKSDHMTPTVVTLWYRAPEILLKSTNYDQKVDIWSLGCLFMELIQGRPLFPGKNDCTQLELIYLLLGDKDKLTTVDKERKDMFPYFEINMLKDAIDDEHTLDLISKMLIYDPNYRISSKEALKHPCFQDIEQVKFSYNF
L-lactate dehydrogenase (Plasmodium falciparum (isolate CDC / Honduras)), sequence (Q27743 whole entry, looked up): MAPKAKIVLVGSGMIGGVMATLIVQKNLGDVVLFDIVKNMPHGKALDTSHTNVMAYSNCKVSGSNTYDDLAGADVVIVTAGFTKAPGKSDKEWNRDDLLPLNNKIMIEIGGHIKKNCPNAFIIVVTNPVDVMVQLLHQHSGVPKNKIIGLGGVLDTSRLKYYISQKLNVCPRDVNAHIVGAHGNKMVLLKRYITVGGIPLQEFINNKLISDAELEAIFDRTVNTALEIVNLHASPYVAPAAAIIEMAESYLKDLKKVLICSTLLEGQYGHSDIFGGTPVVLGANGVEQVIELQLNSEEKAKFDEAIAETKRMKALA
Calcium-dependent protein kinase 1 (Plasmodium falciparum (isolate 3D7)), sequence (P62344 whole entry, looked up): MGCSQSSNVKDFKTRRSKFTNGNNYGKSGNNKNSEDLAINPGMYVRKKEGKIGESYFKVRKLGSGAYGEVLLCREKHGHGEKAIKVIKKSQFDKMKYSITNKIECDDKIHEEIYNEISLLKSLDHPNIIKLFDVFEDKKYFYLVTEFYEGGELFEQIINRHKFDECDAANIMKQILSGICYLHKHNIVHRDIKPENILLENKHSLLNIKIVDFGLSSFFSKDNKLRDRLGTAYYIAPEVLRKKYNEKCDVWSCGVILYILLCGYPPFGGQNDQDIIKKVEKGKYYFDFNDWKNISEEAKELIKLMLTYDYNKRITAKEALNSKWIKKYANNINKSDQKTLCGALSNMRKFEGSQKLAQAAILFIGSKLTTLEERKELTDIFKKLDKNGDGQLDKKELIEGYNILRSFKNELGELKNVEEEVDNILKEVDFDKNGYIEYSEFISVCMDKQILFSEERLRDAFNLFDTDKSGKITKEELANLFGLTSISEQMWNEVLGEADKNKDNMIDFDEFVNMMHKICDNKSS

Regarding `CCCN(Cc1nnc(-c2cccs2)o1)C(=O)CSc1nnnn1-c1ccc(C)c(C)c1`, the growth inhibition was 80% (active) in assay [1] and 96% (active) in assay [4]. Also, the inhibition was -7% in assay [2] and 0% in assay [3]. Besides, the result in assay [5], in assay [6], in assay [7] and in assay [8] was inactive.

With `O=C(Nc1cccc(C(F)(F)F)c1)c1cccc(S(=O)(=O)NCC2CCN(CC3CCCCC3)CC2)c1`, the results for the growth inhibition in assay [1] and in assay [4] were 5% and 97% (active), respectively. For the same compound, the inhibition in assay [2] was 27%; in assay [3] it was 0%. Besides, the outcome in assay [5], in assay [6], in assay [7] and in assay [8] was inactive.

Consider `Cc1ccc(F)c(C(=O)Nc2cccc(-c3nn4ccccc4c3-c3ccnc(Nc4cccc(F)c4)n3)c2)c1F`, for which the results for the growth inhibition in assay [1] and in assay [4] were 60% (active) and 98% (active), respectively. In addition, the inhibition in assay [2] was 35%; in assay [3], 6%. Besides, the result in assay [5], in assay [6], in assay [7] and in assay [8] was inactive.

Regarding `CC(C)CCNC(=O)[C@@H]1[C@H]2C(=O)N(C3CCCCC3)C(=O)[C@H]2[C@H]2C=C[C@@H]3C(c4ccc(C(C)(C)C)cc4)=NO[C@@H]3N21`, the growth inhibition in assay [1] is 48%; in assay [4] it was 96% (active). The results for the inhibition in assay [2] and in assay [3] were -4% and -2%, respectively. Moreover, the outcome in assay [5], in assay [6], in assay [7] and in assay [8] was inactive.

Turning to `O=C(/C=C/c1ccc(Cl)c(Cl)c1)NCCCCCN1CCC(NC(=O)Nc2cc(F)cc(F)c2)CC1`, the growth inhibition was 6% in assay [1] and 101% (active) in assay [4]. The values for the inhibition in assay [2] and in assay [3] were 80% (active) and -3%, respectively. Besides, the result in assay [5], in assay [6], in assay [7] and in assay [8] was inactive.

Regarding `Cc1ccc(C2CCN(CCCCNC(=O)c3ccc(-c4ccc(C(F)(F)F)cc4)cc3)CC2)c(O)c1`, the growth inhibition was 49% in assay [1] and 100% (active) in assay [4]. For the same compound, the inhibition is 92% (active) in assay [2] and -2% in assay [3]. Also, the result in assay [5], in assay [6], in assay [7] and in assay [8] was inactive.

Regarding `Cc1noc(C)c1-c1ccc2c(Nc3ccccc3C(C)(C)C)c(C(=O)NCc3cccc4ccccc34)cnc2c1`, the values for the growth inhibition in assay [1] and in assay [4] were 64% (active) and 96% (active), respectively. Moreover, the figures for the inhibition in assay [2] and in assay [3] were 4% and -2%, respectively. The outcome in assay [5], in assay [6], in assay [7] and in assay [8] was inactive.

As for `CC(CCCC(=O)Nc1ccc(CC(C)NCCc2cccc(Cl)c2)cc1)NCCc1cccc(Cl)c1` (configuration not stated), the growth inhibition is 14% in assay [1] and 101% (active) in assay [4]. The inhibition is 98% (active) in assay [2] and -3% in assay [3]. Besides, the outcome in assay [5], in assay [6], in assay [7] and in assay [8] was inactive.

In the case of `CCc1ccc(CN2CCC(CNC(=O)c3cc(-c4ccccc4Cl)cs3)C2)cc1` (configuration not stated), the growth inhibition in assay [1] was 0%; in assay [4], 98% (active). Further, the values for the inhibition in assay [2] and in assay [3] were 14% and -2%, respectively. For the same compound, the result in assay [5], in assay [6], in assay [7] and in assay [8] was inactive.

In the case of `O=C(Nc1ccc(Cl)c(Cl)c1)N1CCc2ccc(OCCCN3CCCCC3)cc2CC1`, the growth inhibition in assay [1] is -2%; in assay [4], 92% (active). In addition, the figures for the inhibition in assay [2] and in assay [3] were 27% and -2%, respectively. In addition, the outcome in assay [5], in assay [6], in assay [7] and in assay [8] was inactive.

With `COCCNCc1cccc(C#Cc2cc3ncnc(Nc4ccc(OCc5cccc(F)c5)c(Cl)c4)c3s2)n1`, the growth inhibition in assay [1] was 52% (active); in assay [4], 99% (active). Besides, the inhibition was 35% in assay [2] and -4% in assay [3]. The outcome in assay [5], in assay [6], in assay [7] and in assay [8] was inactive.

Consider `O=S(=O)(NCCN1CCCC1)c1cccc(-c2cccc(CNCc3ccc(F)cc3)c2)c1`, for which the growth inhibition was 73% (active) in assay [1] and 99% (active) in assay [4]. Moreover, the results for the inhibition in assay [2] and in assay [3] were 41% and 4%, respectively. Moreover, the outcome in assay [5], in assay [6], in assay [7] and in assay [8] was inactive.

With `Nc1nccc2ccc(-c3ccc(Oc4ccccc4)cc3)cc12`, the growth inhibition is 80% (active) in assay [1] and 98% (active) in assay [4]. Moreover, the inhibition is 36% in assay [2] and -3% in assay [3]. The outcome in assay [5], in assay [6], in assay [7] and in assay [8] was inactive.

On to `COc1cc(NC(=O)/C=C/c2ccccc2Cl)cc(OCCN2CCC(O)(c3ccccc3)CC2)c1`, for which the growth inhibition was 46% in assay [1] and 102% (active) in assay [4]. For the same compound, the inhibition in assay [2] is 48%; in assay [3], -1%. Also, the result in assay [5], in assay [6], in assay [7] and in assay [8] was inactive.

On to `CCCNCCc1ccc(NS(=O)(=O)c2cccc(-c3ccc(Cl)cc3)c2)cc1`, for which the growth inhibition in assay [1] is 36%; in assay [4], 101% (active). Besides, the results for the inhibition in assay [2] and in assay [3] were 36% and 0%, respectively. For the same compound, the result in assay [5], in assay [6], in assay [7] and in assay [8] was inactive.

In the case of `O=C(/C=C/c1ccc(Cl)c(Cl)c1)NCCCCCCN1CCN(C(=O)Nc2ccc(F)c(Cl)c2)CC1`, the growth inhibition was 2% in assay [1] and 86% (active) in assay [4]. For the same compound, the figures for the inhibition in assay [2] and in assay [3] were 40% and -7%, respectively. Moreover, the result in assay [5], in assay [6], in assay [7] and in assay [8] was inactive.

Consider `COc1cc(CN2CCC(C(=O)Nc3ccc(-c4cccc(C)c4)cc3)CC2)ccc1O`, for which the growth inhibition in assay [1] is 85% (active); in assay [4], 100% (active). Moreover, the inhibition was 25% in assay [2] and 3% in assay [3]. In addition, the result in assay [5], in assay [6], in assay [7] and in assay [8] was inactive.

As for `CCOC(=O)c1c(CNc2ccncc2)n(C)c2cc(Br)c(OC(C)=O)cc12`, the growth inhibition in assay [1] is 93% (active); in assay [4], 96% (active). For the same compound, the inhibition in assay [2] is -3%; in assay [3] it was 5%. For the same compound, the outcome in assay [5], in assay [6], in assay [7] and in assay [8] was inactive.

With `CN1CCN(c2ccc(-c3nc4c(C(N)=O)c(OCc5cc(Cl)cc(Cl)c5)ccc4[nH]3)cc2)CC1`, the growth inhibition is 85% (active) in assay [1] and 100% (active) in assay [4]. For the same compound, the results for the inhibition in assay [2] and in assay [3] were 45% and -2%, respectively. For the same compound, the result in assay [5], in assay [6], in assay [7] and in assay [8] was inactive.

A word on the inhibition: it is the drop in the measured response relative to a control, in per cent.
